Data on 78 molecules can be found in PubChem BioAssay AID1259421 (Broad Institute, 2018).

Several values for one entry are separate records, joined by “and”; a condition that tells them apart may be missing. Equal entries are not always repeated. Screen size: about 6,400 compounds; about 610 (9.5%) were called active. The sample holds actives, similar compounds and a random draw of the others, so the mix is not that of the screen. Rule as the data show it: active = activity change below about -70%; inconclusive = no clear call, values can overlap the other calls; inactive = above that. Some compounds were tested as several samples or in several runs, with calls that do not always agree.

This assay can be described thus: Toxoplasma gondii ME49Luc growth in HeLa cells, luciferase, no IFN-y, primary screen (AID 1259421). Particulars: T. gondii ME49Luc in HeLa, 72 h, stronger effect = lower value, concentration not given here.
As for `Cc1occc(=O)c1CC=O`, the activity change, negative = inhibition was 1.36% (inactive).

As to `COC[C@@H](c1ccc(C(F)(F)F)cc1)N1CCN(C2(C)CCN(C(=O)c3c(C)ncnc3C)CC2)C[C@@H]1C`, the activity change, negative = inhibition is 5.59% (inactive).

As for `O=C(N/N=C/c1ccccc1O)c1ccccc1O`, the activity change, negative = inhibition was -88% (active) and -86.5% (active). As to `CS(=O)(=O)c1cccc(CNc2nc(Nc3ccc4c(c3)CCC(=O)N4)ncc2C(F)(F)F)c1`, the activity change, negative = inhibition was -29.4% (inactive). For `O=C(O)CCCc1c[nH]c2ccccc12`, the activity change, negative = inhibition is 16.7% (inactive). `CO[C@@H]1[C@H](O)[C@@H](CO)O[C@H]1n1cnc2c(NC3CCCCC3)ncnc21`: the activity change, negative = inhibition is 2.27% (inactive). For `CCCCCCCCCCCCC/C=C/[C@@H](O)[C@H](COC1OC(CO)C(OC2OC(CO)C(OC3OC(CO)C(O)C(OC4OC(CO)C(O)C(O)C4O)C3NC(C)=O)C(OC3(C(=O)O)CC(O)C(NC(C)=O)C(C(O)C(O)CO)O3)C2O)C(O)C1O)NC(=O)CCCCCCCCCCCCCCCCC` (stereo partly drawn) the value was 8.33% (inactive); for `O=C1CC2(CCCC2)CC(=O)N1CCCCNCC1COc2ccccc2O1` (stereo not drawn), 21% (inactive) and 7.16% (inactive); for `CC[C@H](CO)Nc1nc(NCc2ccccc2)c2ncn(C(C)C)c2n1`, -9.71% (inactive). As for `CCCCCCCC/C=C/CCCCCCCC(=O)NCc1ccc(O)c(OC)c1`, the activity change, negative = inhibition was 6.46% (inactive). For `NC(Cn1ccc(=O)n(Cc2ccccc2C(=O)O)c1=O)C(=O)O` (stereo not drawn) the value was 7.15% (inactive); for `O=C(CCCN1CCC(O)(c2cccc(C(F)(F)F)c2)CC1)c1ccc(F)cc1`, 30.3% (inactive). `NC(=O)c1[nH]cnc1O`: the activity change, negative = inhibition is 5.36% (inactive). On to `O=C(CCCCCCC(=O)Nc1cccnc1)NO`, for which the activity change, negative = inhibition was -92.1% (active). As to `COc1cc(/C=C/c2ccc(OC)cc2OC)cc(OC)c1`, the activity change, negative = inhibition is -58.6% (inactive) and -57.8% (inactive). With `CC(C)C[C@H](NC(=O)CNC(=O)c1cc(Cl)ccc1Cl)B1OC(=O)CC(CC(=O)O)(C(=O)O)O1` (stereo partly drawn), the activity change, negative = inhibition was -87.8% (active). For the molecule `CCCC[C@H](C)C[C@H](O)/C=C/[C@H]1[C@H](O)CC(=O)[C@@H]1CCCC/C=C/C(=O)O`, the activity change, negative = inhibition is -0.328% (inactive).

On to `CC(C)(C)c1ccc(C(=O)CCCN2CCC(OC(c3ccccc3)c3ccccc3)CC2)cc1`, for which the activity change, negative = inhibition is -87.2% (active).

Regarding `CN(CCOP(=O)(O)O)C(=N)N`, the activity change, negative = inhibition was 22.7% (inactive) and 1.51% (inactive). As for `CC(C)[C@H](N)C(=O)OCCOCn1cnc2c(=O)[nH]c(N)nc21`, the activity change, negative = inhibition is 9.53% (inactive) and 3.52% (inactive). Regarding `O=C(Nc1cc(Cl)cc(Cl)c1O)c1c(O)c(Cl)cc(Cl)c1Cl`, the activity change, negative = inhibition is 1.68% (inactive). For `Cc1cnc(Nc2ccc(OCCN3CCCC3)cc2)nc1Nc1cccc(S(=O)(=O)NC(C)(C)C)c1`, the activity change, negative = inhibition is -95.9% (active). Turning to `CN(C)CC/C=C1/c2ccccc2COc2ccccc21`, the activity change, negative = inhibition was -63.2% (inactive) and 23.5% (inactive) and 10.1% (inactive). Turning to `COC(=O)C1C(O)CCC2CN3CCc4c([nH]c5ccccc45)C3CC21` (stereo not drawn), the activity change, negative = inhibition was 6.81% (inactive). For the molecule `CCC(=O)OCC(=O)C1(OC(=O)CC)C(C)CC2C3CCC4=CC(=O)C=CC4(C)C3(Cl)C(O)CC21C` (stereo not drawn), the activity change, negative = inhibition is -2.98% (inactive).

Consider `COc1cc2oc3cc(OC)c(OC)c(CC=C(C)C)c3c(=O)c2c(O)c1CC=C(C)C`, for which the activity change, negative = inhibition is 7.82% (inactive). For `OCCN1CCN(CCCN2c3ccccc3Sc3ccc(C(F)(F)F)cc32)CC1` the value was -60% (inactive) and -63.7% (inactive). Take `C[C@H](CCC(=O)O)[C@@H]1CC[C@H]2[C@@H]3CC[C@@H]4C[C@H](O)CC[C@]4(C)[C@H]3CC[C@@]21C`: the activity change, negative = inhibition was 11.8% (inactive). Regarding `O=C1CN2Cc3c(ccc(Cl)c3Cl)N=C2N1`, the activity change, negative = inhibition is -78.8% (active) and -0.538% (inactive). For `COc1ccc(C(=O)N2CCCc3cc(C4=NNC(=O)SC4C)ccc32)cc1OC` (stereo not drawn) the value was -41.6% (inactive); for `O=C(C(c1ccccc1)c1ccccc1)N1CCN(CC(O)COc2cccc3ncccc23)CC1` (stereo not drawn), 10.1% (inactive). Regarding `Nc1nc2c(ncn2[C@@H]2O[C@@H](CO)[C@@H](O)[C@H]2O)c(=O)[nH]1`, the activity change, negative = inhibition is -3.02% (inactive). Take `O=c1ccc2ccc(OCCCCN3CCN(c4cccc5sccc45)CC3)cc2[nH]1`: the activity change, negative = inhibition is 10.5% (inactive).

For `CC(C)C(NS(=O)(=O)c1ccc(-c2ccc(Br)cc2)cc1)C(=O)O` (stereo not drawn), the activity change, negative = inhibition was 9.87% (inactive). With `CCCCCCCCc1ccc(-c2ccc(C(=O)O)cc2)cc1`, the activity change, negative = inhibition is 18% (inactive). For `C[C@@]1(c2nc3c(C(N)=O)cccc3[nH]2)CCCN1` the value was 0.526% (inactive); for `CCN1CCCC(OC(=O)C(c2ccccc2)c2ccccc2)C1` (stereo not drawn), 9.52% (inactive) and 11.2% (inactive); for `O[C@@H]1[C@H](O)[C@@H](CCl)O[C@H]1n1cnc2c(NC3CC4CCC3C4)ncnc21` (stereo partly drawn), 20.5% (inactive).

Turning to `C[C@]12OC(C[C@]1(O)CO)n1c3ccccc3c3c4c(c5c6ccccc6n2c5c31)CNC4=O`, the activity change, negative = inhibition is -87.7% (active). On to `OC[C@H]1O[C@@H](n2cnc3c(NC4CCCC4)ncnc32)[C@H](O)[C@@H]1O`, for which the activity change, negative = inhibition is 13.5% (inactive). For `COc1cccc(-c2ccc([C@@H](Oc3cc(-c4ccc(C[C@H](N)C(=O)O)cc4)nc(N)n3)C(F)(F)F)cc2)c1` the value was 21.9% (inactive); for `Cn1cc(C[C@@H](N)C(=O)O)c2ccccc21`, 16% (inactive).

With `CNC(=O)C1OC(n2cnc3c(NCc4cccc(I)c4)nc(Cl)nc32)C(O)C1O` (stereo not drawn), the activity change, negative = inhibition is -2.06% (inactive). For the molecule `NC1[C@H]2CN(c3nc4c(cc3F)c(=O)c(C(=O)O)cn4-c3ccc(F)cc3F)C[C@@H]12` (stereo partly drawn), the activity change, negative = inhibition was -37.5% (inactive).

Regarding `C[C@]12CC[C@@H]3c4ccc(O)cc4CC[C@H]3[C@@H]1CC[C@@H]2O`, the activity change, negative = inhibition is -81.4% (active) and -83.1% (active). For `O=c1[nH]c(=O)n([C@H]2C[C@H](O)[C@@H](CO)O2)cc1F` the value was -81.1% (active); for `CN1CCc2c(c3ccccc3n2Cc2ccc(C(=O)NO)cc2)C1`, -47% (inactive). Consider `CCCCCCCC/C=C/CCCCCCCC(=O)NC(CO)Cc1ccc(O)cc1` (stereo not drawn), for which the activity change, negative = inhibition is 6.19% (inactive). For `N=C(CC(O)COc1ccccc1-c1ccccc1)N1CCCCC1` (stereo not drawn), the activity change, negative = inhibition is 10.7% (inactive). For `O=c1cc(-c2ccc(O)cc2)oc2ccc(O)cc12` the value was -46.2% (inactive); for `Cc1oncc1C(=O)Nc1ccc(C(F)(F)F)cc1`, 165% (inactive) and 187% (inactive). Turning to `Cn1cc(C2=C(c3cn(CCCSC(=N)N)c4ccccc34)C(=O)NC2=O)c2ccccc21`, the activity change, negative = inhibition was -58% (inactive) and -88.3% (active). As to `COc1ccc(CN2C(=O)C(=O)c3cc(OC(F)(F)F)ccc32)cc1`, the activity change, negative = inhibition is -31.8% (inactive).

Regarding `CC(C)C[C@H](NC(=O)CNC(=O)c1cc(Cl)ccc1Cl)B(O)O`, the activity change, negative = inhibition is -77.9% (active).

For `Cc1noc(-c2ccc(CSCCC(=O)O)cc2)c1NC(=O)OC(C)c1ccccc1Cl` (stereo not drawn), the activity change, negative = inhibition is 13.3% (inactive). Consider `CC(=O)[C@H]1CCC2C3CCC4=CC(=O)CC[C@]4(C)C3[C@H](OC(=O)CCC(=O)O)C[C@@]21C` (stereo partly drawn), for which the activity change, negative = inhibition was -2.62% (inactive).

Regarding `CC(=O)OCC(=O)[C@H]1CCC2C3CC=C4C[C@@H](O)CC[C@]4(C)C3CC[C@@]21C` (stereo partly drawn), the activity change, negative = inhibition was 7.77% (inactive). In the case of `COc1ccc(S(=O)(=O)Nc2nnc(CC(C)C)s2)cc1`, the activity change, negative = inhibition is 16.5% (inactive).

`C[C@@H](NC(=O)/C(C#N)=C\c1ccc(O)c(O)c1)c1ccccc1`: the activity change, negative = inhibition was -3.05% (inactive). With `NC(=O)c1nc(F)c[nH]c1=O`, the activity change, negative = inhibition was 2.13% (inactive).

Consider `NC(=O)c1cnc(N[C@@H]2CCCC[C@@H]2N)nc1Nc1cccc(-n2nccn2)c1`, for which the activity change, negative = inhibition was -82.6% (active) and -7.89% (inactive). For `Cc1cc(OCCCS(C)(=O)=O)cc(C)c1-c1cccc(COc2ccc3c(c2)OC[C@H]3CC(=O)O)c1` the value was 15.8% (inactive); for `C[C@H](NC(=O)c1sccc1OCc1ccc(Cl)cc1)c1ccccc1`, 28.7% (inactive). In the case of `CC(=O)O[C@@H]1CC2C(C)(C)[C@H](O)CC[C@]2(C)C2CC[C@@]3(C)[C@H](c4ccoc4)OC(=O)C4OC43[C@@]21C` (stereo partly drawn), the activity change, negative = inhibition is 14.1% (inactive).

`N[C@](CC1c2ccccc2Oc2ccccc21)(C(=O)O)[C@H]1C[C@@H]1C(=O)O`: the activity change, negative = inhibition is 6.02% (inactive). `O=c1cc(-c2ccccc2)oc2cccc(O)c12`: the activity change, negative = inhibition was 21.2% (inactive). For `COc1ccc(NC(=O)c2cc(OCCCN(C)C)nn2Cc2ccccc2)cc1` the value was 3.25% (inactive) and 7.86% (inactive); for `Nc1nc2c(nc(Br)n2[C@@H]2O[C@@H]3COP(=O)(O)O[C@H]3[C@H]2O)c(=O)[nH]1`, 7.36% (inactive); for `OC1CCC(Nc2ncc3nc(Nc4c(F)cc(F)cc4F)n([C@H]4CCOC4)c3n2)CC1` (stereo partly drawn), -77.1% (active). Regarding `CC(C)(C)NCC(O)COc1ccc(NC(=O)NC2CCCCC2)cc1` (stereo not drawn), the activity change, negative = inhibition is 3.16% (inactive).

Consider `OCc1cc2ncnc(Nc3ccc(O)c(Br)c3)c2cc1CO`, for which the activity change, negative = inhibition was -79.3% (active). For `CC(C)[C@@H](CS(=O)(=O)C(C)C)N1C(=O)[C@@](C)(CC(=O)O)C[C@H](c2cccc(Cl)c2)[C@H]1c1ccc(Cl)cc1` the value was 5.9% (inactive). For `Clc1ccc(C(Cn2ccnc2)OCc2ccsc2Cl)c(Cl)c1` (stereo not drawn) the value was -28.7% (inactive) and -2.79% (inactive); for `Cc1cc2nc3c(=O)[nH]c(=O)nc-3n(CC(O)C(O)C(O)CO)c2cc1C` (stereo not drawn), 28.7% (inactive) and -4.94% (inactive); for `COc1cc2nc(N3CCN(C(=O)c4ccco4)CC3)nc(N)c2cc1OC`, 0.803% (inactive) and 4.94% (inactive). Consider `CCC(CC)O[C@@H]1C=C(C(=O)O)C[C@H](N)[C@H]1NC(C)=O`, for which the activity change, negative = inhibition was 3.98% (inactive). As for `c1ccc(CN2CCC3(CCc4ccccc43)CC2)cc1`, the activity change, negative = inhibition is 16.7% (inactive) and 4.6% (inactive). As for `C[C@@H]1O[C@@H](O[C@@H]2[C@H](Oc3cc(O)c(C(=O)CCc4ccc(O)cc4)c(O)c3)O[C@H](CO)[C@@H](O)[C@@H]2O)[C@H](O)[C@H](O)[C@H]1O`, the activity change, negative = inhibition is 5.31% (inactive).
